Reference: PubChem BioAssay
Activity calls are given as the source filed them. Unless noted, how the calls were made is not given here.

Legend:
[1] = test system: XIP peptide (Xip251-270) binding; assay: XIP fragment 251-270 binding compounds – biochemical, small-molecule microarray, fluorescence 635/667 nm, 0.1 µg/mL protein, primary screen (AID 1182); settings: fluorescent protein binding, 635 nm, higher = more signal, called active from +8 up or from −8 down
XIP peptide (Xip251-270) = assay: compounds binding XIP fragment 251-270 – biochemical, small-molecule microarray, fluorescence 635/667 nm, 0.5 µg/mL protein, primary screen (AID 1183); settings: fluorescence 635 nm, higher = more signal
[2] = blood-stage malaria parasite viability loss – strain 3D7, DAPI fluorescence, 100 nL, primary screen (AID 1184);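 further: parasites grown inside human red blood cells in medium with human serum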; settings: P. falciparum 3D7 growth, 3 d, higher = more signal
[3] = target: Homeobox protein Hox-A13 (Mus musculus) (UniProt Q62424); assay: disruptors of Hoxa13 oligonucleotide interaction – biochemical, fluorescence polarization, labeled oligonucleotide, primary screen (AID 1185); settings: Hoxa13:DNA binding, 15 min, higher = more signal, called active from +8 up or from −8 down
Chain of Homeobox protein Hox-A13 (Mus musculus) (Q62424 whole entry, looked up): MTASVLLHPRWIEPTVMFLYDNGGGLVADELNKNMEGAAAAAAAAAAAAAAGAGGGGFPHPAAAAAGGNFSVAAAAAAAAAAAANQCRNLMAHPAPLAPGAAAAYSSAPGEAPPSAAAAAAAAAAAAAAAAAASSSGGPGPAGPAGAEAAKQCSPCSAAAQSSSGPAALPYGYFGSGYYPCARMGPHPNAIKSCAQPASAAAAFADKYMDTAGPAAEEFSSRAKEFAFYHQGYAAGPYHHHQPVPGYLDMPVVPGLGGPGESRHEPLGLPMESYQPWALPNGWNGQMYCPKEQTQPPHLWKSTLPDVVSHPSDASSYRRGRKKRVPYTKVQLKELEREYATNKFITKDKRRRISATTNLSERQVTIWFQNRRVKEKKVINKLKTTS

[4] = blockers of DNA damage checkpoint Chk1 activation – imaging, HeLa, hydroxyurea, phospho-Chk1 antibody, percent positive cells, primary screen (AID 1186); settings: hydroxyurea-induced phospho-Chk1 immunofluorescence imaging, higher = more signal
[5] = blockers of DNA damage checkpoint Chk1 activation – imaging, HeLa, hydroxyurea, phospho-Chk1 nuclear intensity, primary screen (AID 1187); settings: hydroxyurea-induced phospho-Chk1 immunofluorescence imaging, higher = more signal

Row | SMILES | composite z-score [1] | composite z-score (XIP peptide (Xip251-270)) | z-score [2] | z-score [3] | z-score [4] | z-score [5]
1 | COC(=O)[C@@]1(Cc2ccc(OC)cc2)[C@H]2c3cc(C(=O)N(C)C)n(Cc4nc5ccccc5[nH]4)c3C[C@H]2CN1C(=O)c1ccccc1 | 0.469 (inactive) | 0.599 | -1.17 | -3.08 (inactive) | 0.399 (inactive) | 0.0842 (inactive)
2 | CCOC(=O)C[C@H]1[C@H](OC(=O)c2ccc(-c3ccccc3)cc2)[C@@H](NC(=O)C2CCCCC2)c2cc(OCCCO)ccc2N1C(=O)c1ccccc1 | -0.264 (inactive) | 0.379 | -0.723 | -2.07 (inactive) | -0.0374 (inactive) | 0.0385 (inactive)
3 | O=C1O[C@@H](c2ccccc2)[C@@H](c2ccccc2)N2[C@@H](c3ccc(O)cc3)[C@]3(C(=O)Nc4ccc(C#CCCO)cc43)[C@@H](C(=O)NC[C@H](O)c3ccccc3)[C@H]12 | 0.437 (inactive) | 0.478 | -0.656 | -5 (inactive) | -0.101 (inactive) | -0.46 (inactive)
4 | CO[C@H]1O[C@H](CO)[C@@H](OC(=O)Nc2ccccc2-c2ccccc2)[C@H](OC(=O)Nc2ccc3c(c2)OCO3)[C@@H]1OC(=O)Nc1ccc2c(c1)OCO2 | 0.882 (inactive) | 0.801 | -2.17 | -3.65 (inactive) | -0.0753 (inactive) | 0.24 (inactive)
5 | CCOC(=O)[C@H]1C/C=C/C[C@H](C(=O)OCC)C(=O)O[C@H]2[C@@H](OC)O[C@H](CO)[C@@H](OC(=O)Nc3ccc(OC)cc3)[C@@H]2OC1=O | 0.568 (inactive) | 0.601 | -1.71 | -0.589 (inactive) | 0.178 (inactive) | 0.395 (inactive)
6 | CC(=O)NCCCC[C@@H]1NC(=O)[C@@H]2C[C@H](C(=O)O)[C@H](c3ccc(O)cc3)N2C1=O | 3.54 (inactive) | -0.0306 | 0.174 | -2.19 (inactive) | 0.318 (inactive) | 0.202 (inactive)
7 | O=C(O)[C@H](Cc1ccccc1)n1cc(-c2ccccn2)nn1 | 0.355 (inactive) | 0.32 | 0.214 | -0.876 (inactive) | 0.721 (inactive) | 0.662 (inactive)
8 | COC(=O)c1c(CC[C@@H](CO)NC(=O)N[C@H](Cn2cc(-c3ccccc3C)nn2)C(C)C)oc(C(C)=O)c1C(=O)OC | -0.0077 (inactive) | -0.0163 | -1.85 | -0.127 (inactive) | 1.16 (inactive) | 0.823 (inactive)
9 | COC(=O)C1(Cc2ccccc2)C=C2C(=C(C(C)C)C(=O)C2C)CN1 (centres undefined) | 0.0989 (inactive) | 0.648 | -1.07 | -9.8 (active) | 0.366 (inactive) | 0.602 (inactive)
10 | CCCCN1CC=CC23O[C@@H]4C=CCOC(=O)[C@@H]4[C@H]2C(=O)N(CCCO)[C@@H]3C1=O (some centres undefined) | 0.769 (inactive) | -0.374 | -1.81 | -4.48 (inactive) | -0.247 (inactive) | -0.169 (inactive)
11 | CCCC[C@@H]1C[C@H]1[C@@H](NC(=O)c1ccccc1)c1ccc(Cl)cc1 | -0.778 (inactive) | -2.03 | -0.385 | -3.04 (inactive) | 0.413 (inactive) | -0.524 (inactive)
12 | COC(=O)[C@@]1(Cc2ccccc2)[C@H]2c3cc(C(=O)N4CCCC4)n(C[C@H](O)CO)c3C[C@H]2CN1C(=O)c1ccccc1 | 0.484 (inactive) | -0.487 | -1.02 | -5.19 (inactive) | 0.905 (inactive) | 0.777 (inactive)
13 | Cc1ccc(S[C@]2(C(=O)NCc3ccccc3)CC(=O)N(C(C)C)[C@@H]2c2ccc(CO)cc2I)cc1 | 1.17 (inactive) | 0.809 | 0.257 | -2.88 (inactive) | 0.422 (inactive) | 0.953 (inactive)
14 | CCOC(=O)C[C@H]1[C@H](OC(=O)c2ccccc2-c2ccccc2)[C@@H](NC(=O)c2ccc3ccccc3n2)c2cc(OCCCO)ccc2N1C(=O)c1ccc2ccccc2n1 | 0.123 (inactive) | 0.309 | -0.456 | -1.53 (inactive) | -0.492 (inactive) | -0.588 (inactive)
15 | O=C(CS)NCCCCCCNC(=O)[C@H]1C[C@H]2C(=O)N[C@@H](Cc3ccccc3)C(=O)N2[C@H]1c1cccc(OCCO)c1 | 0.168 (inactive) | 0.825 | 0.107 | -1.03 (inactive) | -0.0078 (inactive) | 0.671 (inactive)
16 | CCCc1cccc(=O)o1 | 0.684 (inactive) | -0.0514 | 0.581 | -1.77 (inactive) | 0.0999 (inactive) | 0.549 (inactive)
17 | COc1cc2c(cc1OC)CN(C(=O)[C@@H]1[C@H]3C(=O)O[C@H](c4ccccc4)[C@H](c4ccccc4)N3[C@H](c3ccccc3OCCO)[C@@]13C(=O)Nc1ccc(C#CC4(O)CCCCCC4)cc13)CC2 | 0.863 (inactive) | 0.822 | -1.67 | 2.22 (inactive) | -0.517 (inactive) | -0.522 (inactive)

Row | SMILES | composite z-score [1] | composite z-score (XIP peptide (Xip251-270)) | z-score [2] | z-score [3] | z-score [4] | z-score [5]
18 | O=C1c2ccccc2[C@](Cc2ccccc2I)(C(=O)NCc2ccccc2)[C@H](c2ccc(CO)cc2)N1C1CCCCC1 | 0.353 (inactive) | 0.713 | -1.34 | -2.27 (inactive) | -0.353 (inactive) | -0.12 (inactive)
19 | COCCCNC(=O)[C@]1(CCC(=O)OC(C)(C)C)N=C(c2ccc(OCCCO)cc2)O[C@@H]1c1ccccc1 | 0.538 (inactive) | 0.817 | 0.83 | -6.02 (inactive) | -0.289 (inactive) | -0.288 (inactive)
20 | C[n+]1ccc(CCCO)cc1 | 0.955 (inactive) | 1.02 | -1.21 | -2.17 (inactive) | -0.0124 (inactive) | 0.102 (inactive)
21 | CC(C)NC(=O)[C@@]1(C)c2ccccc2C(=O)N(C(C)C)[C@H]1c1ccc(CO)cc1 | 3.06 (inactive) | 0.884 | -0.568 | -2.26 (inactive) | 0.244 (inactive) | 0.246 (inactive)
22 | C=CCN1C(=O)[C@]2(CC=C)N=C(c3ccc(OCCCO)cc3)O[C@@H]2c2ccccc21 | 0.935 (inactive) | 0.707 | -1.96 | -0.0163 (inactive) | -0.0194 (inactive) | 0.169 (inactive)
23 | C=CC[C@@]1(C(=O)N2CCCCC2)N=C(c2ccc(OCCCO)cc2)O[C@@H]1c1ccccc1 | 0.0703 (inactive) | 0.735 | -2.09 | -5.99 (inactive) | -0.377 (inactive) | -0.146 (inactive)
24 | C=CCOC(=O)[C@@H]1[C@H]2C(=O)O[C@H](c3ccccc3)[C@H](c3ccccc3)N2[C@H](c2ccc(OCCOC(=O)[C@H]3C[C@H]4C(=O)N[C@@H](CCCCN(C)C)C(=O)N4[C@H]3c3cccc(OCCO)c3)cc2)[C@@]12C(=O)Nc1ccc(I)cc12 | 1.78 (inactive) | 0.817 | -1.65 | -0.599 (inactive) | -0.426 (inactive) | -0.588 (inactive)
25 | C=CCNC(=O)[C@@H]1[C@H]2C(=O)O[C@H](c3ccccc3)[C@H](c3ccccc3)N2[C@H](c2ccc(OCCO)cc2)[C@@]12C(=O)N(C(=O)OCCOC)c1ccc(C#CC3=CCCCC3)cc12 | 0.0094 (inactive) | 0.659 | -2.19 | 0.713 (inactive) | 0.201 (inactive) | 0.474 (inactive)
26 | COC(=O)[C@@]1(Cc2ccccc2)[C@H]2c3cc(C(=O)N4CCCC4)n(Cc4cc(F)cc5c4OCOC5)c3C[C@H]2CN1C(=O)c1ccccc1 | 0.766 (inactive) | 0.828 | -1.65 | -5.42 (inactive) | 0.189 (inactive) | 0.435 (inactive)
27 | C=CCC(OC(C)=O)[C@@H]1[C@@H](N(Cc2cc3ccccc3o2)C(=O)c2ccc(C)cc2)c2cc(OCCCO)ccc2N1C(=O)Cc1ccc2ccccc2c1 (some centres undefined) | -0.303 (inactive) | -0.419 | -0.429 | -1.45 (inactive) | 0.0151 (inactive) | 0.0749 (inactive)
28 | O=C(N1CCCCC1)[C@@]1(Cc2ccccc2)COC(c2ccc(OCCCO)cc2)=N1 | 1.07 (inactive) | 0.819 | -1.77 | -5.09 (inactive) | -0.542 (inactive) | -0.344 (inactive)
29 | CC(C)N1CC=CC23O[C@@H]4C=CCCOC(=O)C4[C@H]2C(=O)N(CCO)[C@@H]3C1=O (some centres undefined) | -0.3 (inactive) | 0.172 | -0.434 | -4.46 (inactive) | -0.494 (inactive) | -0.578 (inactive)
30 | CN(C)CCCNC(=O)[C@@H]1c2ccccc2C(=O)N(CC23CC4CC(CC(C4)C2)C3)[C@H]1c1ccc(CO)cc1 | 1.18 (inactive) | 0.824 | -2.18 | 3.41 (inactive) | 0.595 (inactive) | 1.05 (inactive)
31 | CN1C(=O)[C@@]2(CCS(=O)(=O)c3ccccc3)N=C(c3ccc(OCCCO)cc3)O[C@H]2c2ccccc21 | 0.489 (inactive) | 0.182 | -2.07 | -6.19 (inactive) | -0.262 (inactive) | 0.146 (inactive)
32 | [N-]=[N+]=NCc1ccccc1C[C@@]1(C(=O)N2CCCCC2)N=C(c2ccc(OCCCO)cc2)O[C@@H]1c1ccccc1N=[N+]=[N-] | 1.25 (inactive) | 0.386 | -2.24 | -1.84 (inactive) | -0.298 (inactive) | 0.246 (inactive)
33 | CCOC(=O)C1=CC[C@@H](c2ccc([N+](=O)[O-])cc2)N(S(=O)(=O)c2ccc(C)cc2)[C@H]1c1ccccc1 | 0.353 (inactive) | 0.552 | -1.41 | 2.35 (inactive) | -0.137 (inactive) | -0.3 (inactive)
34 | CC=CC(O)C1C=CC2C(=O)N(C)C(=O)C2N1N1CCCCC1 (centres undefined) | 0.102 (inactive) | 0.759 | 0.884 | -7.38 (inactive) | 0.436 (inactive) | -0.297 (inactive)
